Source: PubChem BioAssay
“And” between values parts separate entries of the source, which are not always exact repeats. Equal values may be shown once. For some assays here: Potency and affinity values are given separately. Where a structure was tested more than once in an assay, its records may differ in their call. The source made the active and inactive calls. A call without a number means that no potency is given here. Unless noted, the rule behind the calls is not given here.

Experiments:
[1] = antimalarial activity against Dd2 strain (AID 2302;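 active = growth inhibition above 50% at the single 2 µM test dose, taken to imply half-maximal potency below 2 µM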); settings: P. falciparum Dd2 in RBCs, LDH growth readout, 72 h; at 2 µM; stronger effect = higher value
[2] = human hepatoma cell viability loss – ATP luminescence, cytotoxicity control for P. falciparum antimalarial project, primary screen (AID 2303;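 active = inhibition above 50%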); settings: HepG2 viability, 24-48 h, at 10 µM, stronger effect = higher value
[3] = target: L-lactate dehydrogenase (Plasmodium falciparum (isolate CDC / Honduras)) (UniProt Q27743); test: PfLDH activity inhibition – cell lysate, 3D7 strain, counter-screen for P. falciparum growth inhibition project (AID 2304); settings: P. falciparum 3D7 crude extract, LDH APAD/NBT absorbance; at 2 µM; stronger effect = higher value
[4] = inhibition of 3D7 malaria parasite growth – strain 3D7 (AID 2306); settings: P. falciparum 3D7 erythrocytic growth, LDH absorbance, 72 h; at 2 µM; stronger effect = higher value
[5] = target: Calcium-dependent protein kinase 1 (Plasmodium falciparum (isolate 3D7)) (UniProt P62344); test: PfCDPK1 kinase inhibitors, biochemical, TCAMS library (AID 1159585; cut-off not given, nearly all actives have IC50 up to about 0.98 µM;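 note: inhibitors leave more ATP so luminescence rises with inhibition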); settings: recombinant PfCDPK1, Kinase-Glo ATP depletion luminescence
[6] = target: Plasmodium falciparum protein kinase 6 (PK6, PF3D7_1337100) (UniProt Q8IDW1); test: PfPK6 kinase inhibitors, biochemical, TCAMS library (AID 1159586); settings: recombinant PfPK6, Kinase-Glo ATP depletion luminescence
[7] = target: Protein kinase 7 (PK7), Plasmodium falciparum 3D7 (PF3D7_0213400) (UniProt Q7YTF7); test: inhibition of Plasmodium PK7 catalytic activity – biochemical, TCAMS antimalarial set, Kinase-Glo luminescence (AID 1159587); settings: recombinant PfPK7, Kinase-Glo ATP depletion luminescence
[8] = target: Calcium-dependent protein kinase 4 (Plasmodium falciparum (isolate 3D7)) (UniProt Q8IBS5); test: PfCDPK4 kinase inhibitors, biochemical, TCAMS library (AID 1159588; cut-off not given, nearly all actives have IC50 up to about 0.91 µM); settings: recombinant PfCDPK4, Kinase-Glo ATP depletion luminescence
Sequence of Calcium-dependent protein kinase 4 (Plasmodium falciparum (isolate 3D7)) (Q8IBS5 whole entry, looked up): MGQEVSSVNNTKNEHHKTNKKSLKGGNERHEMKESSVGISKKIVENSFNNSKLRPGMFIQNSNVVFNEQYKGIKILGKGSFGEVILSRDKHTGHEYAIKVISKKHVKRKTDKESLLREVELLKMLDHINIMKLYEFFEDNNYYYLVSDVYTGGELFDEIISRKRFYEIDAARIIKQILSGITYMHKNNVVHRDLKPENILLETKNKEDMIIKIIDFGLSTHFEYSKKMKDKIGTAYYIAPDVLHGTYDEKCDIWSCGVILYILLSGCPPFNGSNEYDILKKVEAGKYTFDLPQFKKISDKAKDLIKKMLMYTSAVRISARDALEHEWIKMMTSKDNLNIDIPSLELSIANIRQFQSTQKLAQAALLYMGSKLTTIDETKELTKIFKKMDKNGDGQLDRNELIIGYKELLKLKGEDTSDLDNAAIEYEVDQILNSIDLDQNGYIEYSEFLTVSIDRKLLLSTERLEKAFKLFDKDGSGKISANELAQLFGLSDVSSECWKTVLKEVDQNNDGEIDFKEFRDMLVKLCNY

Sequence of Calcium-dependent protein kinase 1 (Plasmodium falciparum (isolate 3D7)) (P62344 whole entry, looked up): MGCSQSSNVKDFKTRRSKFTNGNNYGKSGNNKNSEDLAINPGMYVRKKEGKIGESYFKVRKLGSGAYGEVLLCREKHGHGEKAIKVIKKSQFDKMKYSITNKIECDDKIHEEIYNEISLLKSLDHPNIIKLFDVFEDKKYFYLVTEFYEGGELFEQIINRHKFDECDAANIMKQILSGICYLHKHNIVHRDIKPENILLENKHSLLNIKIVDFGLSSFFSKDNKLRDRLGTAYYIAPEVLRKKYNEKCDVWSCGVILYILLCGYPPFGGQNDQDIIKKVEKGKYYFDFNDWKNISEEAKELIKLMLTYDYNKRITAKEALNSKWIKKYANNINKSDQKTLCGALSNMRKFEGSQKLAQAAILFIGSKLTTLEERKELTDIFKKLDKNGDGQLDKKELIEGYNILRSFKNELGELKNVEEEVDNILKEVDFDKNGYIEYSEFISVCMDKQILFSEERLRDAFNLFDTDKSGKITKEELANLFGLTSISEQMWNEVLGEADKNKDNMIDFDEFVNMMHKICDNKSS
Sequence of Plasmodium falciparum protein kinase 6 (PK6, PF3D7_1337100) (Q8IDW1 1-305): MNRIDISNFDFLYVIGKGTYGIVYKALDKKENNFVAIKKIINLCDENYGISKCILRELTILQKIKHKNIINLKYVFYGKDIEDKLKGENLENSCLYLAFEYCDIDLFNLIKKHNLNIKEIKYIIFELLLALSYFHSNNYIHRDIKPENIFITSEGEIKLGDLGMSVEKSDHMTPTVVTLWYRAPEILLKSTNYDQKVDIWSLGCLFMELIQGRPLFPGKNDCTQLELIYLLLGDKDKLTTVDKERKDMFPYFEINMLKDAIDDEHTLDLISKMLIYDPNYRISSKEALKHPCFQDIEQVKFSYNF
Sequence of L-lactate dehydrogenase (Plasmodium falciparum (isolate CDC / Honduras)) (Q27743 whole entry, looked up): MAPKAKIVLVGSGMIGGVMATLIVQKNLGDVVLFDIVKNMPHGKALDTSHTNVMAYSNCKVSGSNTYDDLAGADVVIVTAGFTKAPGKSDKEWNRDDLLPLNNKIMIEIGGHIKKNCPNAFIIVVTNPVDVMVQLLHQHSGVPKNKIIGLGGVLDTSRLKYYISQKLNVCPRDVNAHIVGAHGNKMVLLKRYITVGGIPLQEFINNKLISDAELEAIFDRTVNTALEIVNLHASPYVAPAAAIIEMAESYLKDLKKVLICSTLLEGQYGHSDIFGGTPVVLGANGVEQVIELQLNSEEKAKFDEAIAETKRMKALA
Sequence of Protein kinase 7 (PK7), Plasmodium falciparum 3D7 (PF3D7_0213400) (Q7YTF7 1-343): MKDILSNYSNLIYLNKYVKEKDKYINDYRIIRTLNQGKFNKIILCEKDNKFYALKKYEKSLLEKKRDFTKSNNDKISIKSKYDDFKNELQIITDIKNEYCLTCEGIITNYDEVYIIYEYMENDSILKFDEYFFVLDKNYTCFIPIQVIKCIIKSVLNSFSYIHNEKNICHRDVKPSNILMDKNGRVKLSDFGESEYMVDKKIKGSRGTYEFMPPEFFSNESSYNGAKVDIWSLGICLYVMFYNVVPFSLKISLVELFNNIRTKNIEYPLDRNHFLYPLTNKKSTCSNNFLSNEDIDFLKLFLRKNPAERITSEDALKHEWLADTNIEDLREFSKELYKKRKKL

Structure (SMILES)	growth inhibition [1]	inhibition [2]	inhibition [3]	growth inhibition [4]	outcome [5]	outcome [6]	outcome [7]	outcome [8]
COc1cc(NCCCNC(=O)c2cn(Cc3ccccc3)c3ccccc23)nc2ccccc12	66% (active)	13% (inactive)	0% (inactive)	101% (active)	inactive	inactive	inactive	inactive
CNCCCN(C)C(=O)Oc1c(Br)c(C)nc(C)c1-c1ccc(Oc2ccc(OC(F)(F)F)cc2)cc1	96% (active)	17% (inactive)	3% (inactive)	96% (active)	inactive	inactive	inactive	inactive
CCCN(CC(=O)NCCc1ccccc1)c1ccc(C#N)c2ccccc12	39% (inactive)	8% (inactive)	-5% (inactive)	92% (active)	inactive	inactive	inactive	inactive
O=C(Nc1cc(C(F)(F)F)cc(C(F)(F)F)c1)NC1CCC(CN2CCC(c3c[nH]c4ccccc34)CC2)CC1 (stereo unspecified)	72% (active) and 98% (active)	19% (inactive) and 58% (active)	8% (inactive) and -8% (inactive)	97% (active) and 101% (active)	inactive	inactive	inactive	inactive
CC1CN=C(Nc2ncc(Cl)cc2Cl)N1 (stereo unspecified)	3% (inactive)	2% (inactive)	7% (inactive)	99% (active)	inactive	inactive	inactive	inactive
CN(CC(=O)N1CCN(S(=O)(=O)c2cccc(Cl)c2)CC1CN1CCCC1)c1ccc(Cl)c(Cl)c1 (stereo unspecified)	32% (inactive)	32% (inactive)	-1% (inactive)	89% (active)	inactive	inactive	inactive	inactive
C[C@@H](CC1CCCCC1)NCc1ccccc1O	67% (active)	9% (inactive)	3% (inactive)	98% (active)	inactive	inactive	inactive	inactive
COc1cccc(/C=C/C(=O)NC2CCC(CN3CCC(c4c[nH]c5ccccc45)CC3)CC2)c1 (stereo unspecified)	26% (inactive) and 38% (inactive)	19% (inactive) and 30% (inactive)	-1% (inactive) and 6% (inactive)	94% (active) and 100% (active)	inactive	inactive	inactive	inactive
CC1=C(C(=O)NC2CCC(CN3CCC(c4c[nH]c5ccccc45)CC3)CC2)Cc2ccccc21 (stereo unspecified)	24% (inactive) and 15% (inactive)	41% (inactive) and 37% (inactive)	6% (inactive) and 7% (inactive)	97% (active) and 99% (active)	inactive	inactive	inactive	inactive
CNCC(O)c1cc(Cl)c(Cl)cc1C (stereo unspecified)	88% (active)	0% (inactive)	2% (inactive)	98% (active)	inactive	inactive	inactive	inactive
CCCCC1(NC(=O)[C@H](CC(C)C)Nc2ccc(C#N)c3ccccc23)CCCCC1	47% (inactive)	37% (inactive)	5% (inactive)	96% (active)	inactive	inactive	inactive	inactive
COCCNCc1ccc(-c2ccc(CN(C(=O)NC3CCCCC3)C3CCN(Cc4ccccc4)CC3)cc2)cc1	84% (active)	29% (inactive)	-1% (inactive)	94% (active)	inactive	inactive	inactive	inactive
COc1cccc(CCNC(C)Cc2ccc(OCCCCOc3ccccc3)cc2)c1 (stereo unspecified)	90% (active)	100% (active)	5% (inactive)	97% (active)	inactive	inactive	inactive	inactive
CC[C@H]1CN2CC[C@H]1C[C@H]2[C@H](O)c1cc(N2CCCC(CO)C2)nc2ccc(OC)cc12 (stereo partly specified)	99% (active)	11% (inactive)	2% (inactive)	100% (active)	inactive	inactive	inactive	inactive
CO[C@@H]1C[C@@H](C(=O)Nc2ccccc2)N(c2ccc(C#N)c3ccccc23)C1	100% (active)	7% (inactive)	6% (inactive)	98% (active)	inactive	inactive	inactive	inactive
CC[C@H]1CN2CC[C@H]1C[C@H]2[C@H](O)c1cc(-c2ccc(OC(F)(F)F)cc2)nc2ccc(OC)cc12	99% (active)	24% (inactive)	0% (inactive)	98% (active)	inactive	inactive	inactive	inactive
Oc1ccccc1CN1CCC(CCOC(c2ccccc2)c2ccc(Cl)cc2)CC1 (stereo unspecified)	99% (active)	19% (inactive)	-8% (inactive)	97% (active)	inactive	inactive	inactive	inactive
Oc1ccccc1CNCC(O)c1cccc(C(F)(F)F)c1 (stereo unspecified)	97% (active)	1% (inactive)	0% (inactive)	100% (active)	inactive	inactive	inactive	inactive
O=C(/C=C/c1ccccc1O)NC1CCC(CN2CCC(c3c[nH]c4ccccc34)CC2)CC1 (stereo unspecified)	73% (active) and 45% (inactive)	11% (inactive) and 22% (inactive)	-1% (inactive) and 5% (inactive)	101% (active) and 103% (active)	inactive	inactive	inactive	inactive
O=C(/C=C/c1ccc(Cl)c(Cl)c1)Nc1cccc(CN2CCC(c3c[nH]c4ccccc34)CC2)c1	91% (active)	15% (inactive)	0% (inactive)	99% (active)	inactive	inactive	inactive	inactive
Cc1cc(NC(=O)[C@H](CC(C)C)Nc2ccc(C#N)c3ccccc23)ccc1F	88% (active)	35% (inactive)	3% (inactive)	95% (active)	inactive	inactive	inactive	inactive
CC[C@H]1CN2CC[C@@H]1C[C@@H]2[C@@H](O)c1cc(-c2ccc(F)cc2)nc2ccc(OC)cc12	64% (active)	18% (inactive)	-4% (inactive)	98% (active)	inactive	inactive	inactive	inactive
